Screens deposited in PubChem BioAssay by several laboratories.
A selection: hits, their analogues and other compounds. The true share with any hit is near 4.1%.
TRPM1 prom inh: inhibitors of MITF-dependent TRPM1 promoter reporter, primary screen, cell-based, SK-MEL-5, single point, luciferase; SK-MEL-5 TRPM1 promoter luciferase, 24 h; inhibition, % at 12.5 µM; 330,000 tested, 0.83% active; AID 488899, 2010;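 active = mean inhibition across replicates of 60% or more, whatever share of single replicates reaches that level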
TWEAK Fn14 block: inhibitors of TWEAK-Fn14 signaling, primary screen, luciferase reporter cells, uHTS; TWEAK-stimulated Fn14 reporter cells, luciferase luminescence, 8 h; inhibition, % at 10 µM; 360,000 tested, 2% active; AID 1159606, 2016; in the data active = inhibition above about 50%
Shn3 inh set2: reduction of Shn3 3'UTR firefly luciferase signal, primary screen, Schnurri-3 inhibitor project, cell-based, Clone20 osteoblasts, set 2. inhibition, % at 12.5 µM. Clone20 osteoblast Shn3 3'UTR firefly luciferase, 24 h. 360,000 tested, 0.52% active. AID 588674, 2011;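 active = mean inhibition of at least 75% with every replicate also reaching 75%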
TROY NFkB inh: inhibitors of TROY-driven NF-kB signaling, primary screen, Q293 LMP1-TROYcd cells, NF-kB luciferase, uHTS. Q293 LMP1-TROYcd NF-kB luciferase reporter, 4 h. inhibition, % at 10 µM. 360,000 tested, 0.98% active. AID 1347056, 2019;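 active = compounds whose plate-normalised and pattern-corrected inhibition of the luciferase reporter signal at the single screening dose is 50% or more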
Peg3 prom inh-1: Peg3 promoter-driven luciferase inhibitors, primary screen, cell-based, HeLa, luciferase luminescence; HeLa PEG-Prom luciferase reporter, overnight; inhibition, % at 20 µM; 360,000 tested, 1.7% active; AID 588405, 2011;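 active = inhibition of at least 50% at 20 µM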
LMP1 NFkB inh: EBV LMP1-driven NF-kappaB luciferase reporter inhibitors, primary screen, cell-based, luminescence, single point; LMP1-induced NF-kappaB luciferase reporter cells; inhibition, % at 12.5 µM; 350,000 tested, 0.69% active; AID 504558, 2011; in the data active = inhibition above about 41%
Peg3 prom inh-2: Peg3 promoter reporter inhibitors, retest, confirmation, cell-based, HeLa, luciferase reporter, single concentration; AID 602417, 2012; inhibition, % at 20 µM; shares compounds with Peg3 prom inh-1; HeLa PEG-Prom luciferase reporter, luminescence, overnight; 1,300 tested, 84% active;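 active = at 20 µM dose, 40% or more inhibition averaged across four replicates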
Large screens that a line does not name were inactive (follow-up assays come after a bar, where shown).

CCc1ccc(C(=O)Nc2nc3ccccc3[nH]2)cc1	TRPM1 prom inh inconclusive, TWEAK Fn14 block 98, TROY NFkB inh 80, Peg3 prom inh-1 77, LMP1 NFkB inh 69 | Peg3 prom inh-2 67
CC(C)N1CCc2c(sc(NC(=O)c3nc4ccccc4s3)c2C(N)=O)C1	none
COC(=O)c1ccc2nc(Nc3nc4ccc(F)cc4s3)sc2c1	TRPM1 prom inh 84, TWEAK Fn14 block 92, TROY NFkB inh 79, Peg3 prom inh-1 79 | Peg3 prom inh-2 90
Clc1cccc(-c2nc(-c3ccccn3)no2)c1	TRPM1 prom inh 64, TWEAK Fn14 block 97, TROY NFkB inh 70, Peg3 prom inh-1 62, LMP1 NFkB inh 51 | Peg3 prom inh-2 52
CCOc1cc(C2NN=C(c3ccc(C)cc3)S2)ccc1O (centres undefined)	none
CCCCCCCCNCCS(=O)(=O)NCc1ccc(OC)cc1	Peg3 prom inh-1 56 | Peg3 prom inh-2 68
O=C(N/N=C/c1cccs1)c1n[nH]c2c1CCCC2	TWEAK Fn14 block 93, TROY NFkB inh 68, Peg3 prom inh-1 78, LMP1 NFkB inh 68 | Peg3 prom inh-2 56
CN(C(=O)C1CCCCC1)C1(C)CCS(=O)(=O)C1 (centres undefined)	none
Nc1nc(SCc2ccccc2)c2[nH]cnc2n1	none
CCc1nc2c(oc3ccccc32)c(=O)[nH]1	none
Cc1ccc(C(=O)CN2C(=O)c3ccccc3S2(=O)=O)cc1	TRPM1 prom inh 69, TWEAK Fn14 block 99, TROY NFkB inh 83, Peg3 prom inh-1 81, LMP1 NFkB inh 74 | Peg3 prom inh-2 79
CCOC(=O)Cn1c2ccc(OC)cc2c2nc3ccccc3nc21	Peg3 prom inh-1 88 | Peg3 prom inh-2 inactive
COc1cc(NC(=O)c2cccc(C)c2)ccc1NC(=O)c1cc2ccccc2o1	Peg3 prom inh-1 60 | Peg3 prom inh-2 50
CCOc1ccc(C(=O)Nc2cccc(C(=O)O)c2C)cc1Cl	TRPM1 prom inh 67, TWEAK Fn14 block 68, Peg3 prom inh-1 55 | Peg3 prom inh-2 inactive
CC(=O)n1cc(N(C(=O)CCl)c2ccc(C)cc2)c2ccccc21	TRPM1 prom inh 74, TWEAK Fn14 block 56, Peg3 prom inh-1 109 (no result: Shn3 inh set2) | Peg3 prom inh-2 101
COc1nc(OC)nc(Oc2ccc(Cl)cc2[N+](=O)[O-])n1	none
O=C1COc2ccc(C(=O)CSc3nc4ccccc4c(=O)n3-c3ccc(Cl)c(Cl)c3)cc2N1	Peg3 prom inh-1 76 | Peg3 prom inh-2 inactive
CCN1C(=O)C(=Cc2cccc(OC)c2Oc2ccc([N+](=O)[O-])cc2[N+](=O)[O-])SC1=S	TRPM1 prom inh 88, TWEAK Fn14 block 91, Shn3 inh set2 99, Peg3 prom inh-1 108 | Peg3 prom inh-2 72
O=C1C=C(Nc2ccccc2C(=O)O)c2ccccc2C1=O	none
O=C(Nc1nc2ccccc2[nH]1)c1ccccc1F	TRPM1 prom inh 87, TWEAK Fn14 block 102, TROY NFkB inh 84, Peg3 prom inh-1 93, LMP1 NFkB inh 77 | Peg3 prom inh-2 81
CC(=O)NC(c1ccc(C)cc1)c1cc(Cl)c2cccnc2c1O (centres undefined)	Shn3 inh set2 87, Peg3 prom inh-1 65 | Peg3 prom inh-2 56
OCCNc1c2ccccc2nc2ccccc12	TRPM1 prom inh 88, Peg3 prom inh-1 98 | Peg3 prom inh-2 95
O=C(NCc1ccccc1F)Nc1nnc([C@@H]2C[C@H](O)[C@@H](CO)O2)s1	none (no result: TRPM1 prom inh, LMP1 NFkB inh)
O=c1ccc2ccccc2n1Cc1cccc(F)c1	none
Cc1cccc(NC(=S)Nc2cccc(C)n2)n1	none
COc1ccc(CCNC(=O)c2cc(C)oc2C)cc1	none
Oc1ccc(Nc2nc(-c3ccccc3)nc3ccccc23)cc1	none
CC(=O)c1ccccc1-c1csc2ncnc(Sc3nnnn3C)c12	Peg3 prom inh-1 54 | Peg3 prom inh-2 inactive
O=C(NN=Cc1c(F)c(F)c(F)c(F)c1F)c1ccc(NS(=O)(=O)c2cccs2)cc1	Peg3 prom inh-1 57 | Peg3 prom inh-2 inactive
O=C(Nc1cccc(Cl)c1)c1ccccc1	none
COc1cccc(S(=O)(=O)N(C)C[C@@H]2OCc3cnnn3CCCC(=O)N([C@H](C)CO)C[C@@H]2C)c1	none (no result: TRPM1 prom inh)
COc1ccc(S(=O)(=O)Nc2cccc3c2O[C@H](CN(C)C(=O)NC2CCCCC2)[C@@H](C)CN([C@H](C)CO)C3=O)cc1	none
Cn1c(=O)c(C(=O)CCl)c(N)n(Cc2ccccc2)c1=O	Peg3 prom inh-1 69 | Peg3 prom inh-2 51
O=P(NC1CCCCC1)(c1ccccc1)c1ccccc1	none
Cc1ccc(-c2nc(-c3ccccn3)no2)cc1	TRPM1 prom inh 90, TWEAK Fn14 block 106, Shn3 inh set2 92, TROY NFkB inh 86, Peg3 prom inh-1 96, LMP1 NFkB inh 88 | Peg3 prom inh-2 89
Cc1cc(C(=O)CN2C(=O)c3ccccc3S2(=O)=O)c(C)n1C(C)C	TWEAK Fn14 block 93, TROY NFkB inh 84, Peg3 prom inh-1 68, LMP1 NFkB inh 70 | Peg3 prom inh-2 74
O=C(Nc1cccc(C(=O)O)c1)Nc1ccc2c(c1)OCO2	TRPM1 prom inh 89, Peg3 prom inh-1 84, LMP1 NFkB inh 73 | Peg3 prom inh-2 74
C[C@H](CO)N1C[C@H](C)[C@@H](CN(C)Cc2ccc(C(=O)O)cc2)Oc2c(cccc2N(C)C)C1=O	none
C=CCn1c(SCC(=O)c2[nH]c(C)c(C(=O)OCC)c2C)nc2scc(-c3ccc(OC)c(OC)c3)c2c1=O	TRPM1 prom inh 102, Peg3 prom inh-1 86 | Peg3 prom inh-2 inactive
Cc1ccc(-c2nn3c(-c4ccco4)nnc3c3ccccc23)cc1S(=O)(=O)NCC1CCCO1 (centres undefined)	Peg3 prom inh-1 56 | Peg3 prom inh-2 inactive
CC(=O)N[C@H](Cc1c[nH]c2ccccc12)C(=O)O	none
CCCC(=O)OCC(=O)NCc1ccc(Cl)cc1	none
Nc1c(C(=O)NCc2ccccc2)c2nc3ccccc3nc2n1CCCN1CCOCC1	none
Cc1ccc2nc(NC(=O)CSCC(=O)OCC(=O)c3ccccc3)sc2c1	TWEAK Fn14 block 96, TROY NFkB inh 73, Peg3 prom inh-1 53 | Peg3 prom inh-2 71
CN(CC(=O)Nc1ccccc1Cl)C(=O)COC(=O)CCN1C(=O)C2CC=CCC2C1=O (centres undefined)	none
CC(C)C1CC(CCNCc2ccc3c(c2)OCO3)(c2ccccc2)CCO1 (centres undefined)	none
